Assay [1] is described as follows: qHTS of pediatric cancer cell lines to identify multiple opportunities for drug repurposing: Primary screen for SJ-GBM2 cells (AID 1347091). Also: potency is read from the fitted curve at half-maximal effect. In short, it runs like this:
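Eight- or eleven-point concentration series, 48 h treatment at 37 degrees C in growth media; readout CellTiter-Glo luminescence. Potency and efficacy were taken from the concentration-response curves.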
For orientation: Quantitative high-throughput screening tests each substance at several concentrations.

A short description of assay [2]: qHTS of pediatric cancer cell lines to identify multiple opportunities for drug repurposing: Primary screen for SK-N-MC cells (AID 1347093). Also: potency is read from the fitted curve at half-maximal effect. In short, it runs like this: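 Metabolically active cells were quantified by ATP-dependent luminescence (CellTiter-Glo, 15 min at room temperature) following 48 h treatment. Cells had been plated at 500-1,000 per well and settled for 5 h beforehand.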

Assay [3] in a line: qHTS of pediatric cancer cell lines to identify multiple opportunities for drug repurposing: Primary screen for BT-37 cells (AID 1347094). Also: potency is read from the fitted curve at half-maximal effect. In short, it runs like this: (§1)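 Luminescence from CellTiter-Glo served as readout of metabolically active cells after 48 h compound exposure. Titrations: MIPE 11-point, from 0.78 nM; NPC 8-point, from 0.59 nM (final). Concentration-response curves came straight from the primary screen.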

The nature of assay [4]: qHTS of pediatric cancer cell lines to identify multiple opportunities for drug repurposing: Primary screen for U-2 OS cells (AID 1347096). Also: nearly all actives have a fitted effect of over 50% in size. In short, it runs like this: (§2)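 Cells (500-1,000/well) in growth media were settled 5 h at 37 degrees C, then given compounds for 48 h. Viability was read as CellTiter-Glo luminescence. Primary runs used MIPE at 11 points (0.78 nM-46 µM) and NPC at 8 points (0.59 nM-46 µM); follow-ups used 11 points.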

Assay [5] in a line: qHTS of pediatric cancer cell lines to identify multiple opportunities for drug repurposing: Primary screen for LAN-5 cells (AID 1347100). Also: potency is read from the fitted curve at half-maximal effect. In short, it runs like this: as §2
Assay [6] in a line: qHTS of pediatric cancer cell lines to identify multiple opportunities for drug repurposing: Primary screen for BT-12 cells (AID 1347101). Also: nearly all actives have a fitted effect of over 25% in size. Also: potency is read from the fitted curve at half-maximal effect. In short, it runs like this:
(§3)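 Cells (500-1,000/well) rested 5 h, then received compounds for 48 h; metabolically active cells were measured by CellTiter-Glo luminescence. Final concentrations spanned up to 46 µM (MIPE, 11-point) or 0.59 nM-46 µM (NPC, 8-point) in primary screens, 11-point in follow-ups.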

Assay [7] in a line: qHTS of pediatric cancer cell lines to identify multiple opportunities for drug repurposing: Primary screen for Rh18 cells (AID 1347102). Also: nearly all actives have a fitted effect of over 65% in size. Also: potency is read from the fitted curve at half-maximal effect. In a few lines: as §2
Assay [8] in a line: qHTS of pediatric cancer cell lines to identify multiple opportunities for drug repurposing: Primary screen for OHS-50 cells (AID 1347103). Also: nearly all actives have a fitted effect of over 40% in size. Also: potency is read from the fitted curve at half-maximal effect. In a few lines: as §3
Assay [9] can be described thus: qHTS of pediatric cancer cell lines to identify multiple opportunities for drug repurposing: Primary screen for MG 63 (6-TG R) cells (AID 1347105). Also: nearly all actives have a fitted effect of over 50% in size. Also: potency is read from the fitted curve at half-maximal effect. In a few lines: as §1
A short description of assay [10]: qHTS of pediatric cancer cell lines to identify multiple opportunities for drug repurposing: Primary screen for Rh30 cells (AID 1347107). Also: nearly all actives have a fitted effect of over 75% in size. Also: potency is read from the fitted curve at half-maximal effect. In a few lines:
as §2

Assay [11] is described as follows: qHTS of pediatric cancer cell lines to identify multiple opportunities for drug repurposing: Primary screen for A673 cells (AID 1347092). Also: potency is read from the fitted curve at half-maximal effect; nearly all actives have a fitted effect of over 45% in size. In short, it runs like this: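 Cell viability of A673 measured by CellTiter-Glo ATP luminescence after 48 hours compound exposure. Dilution series spanned 0.78 nM to 46 µM (MIPE, 11-point) or 0.59 nM to 46 µM (NPC, 8-point); bortezomib 2.3 uM positive control.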

Assay [12] is described as follows: qHTS of pediatric cancer cell lines to identify multiple opportunities for drug repurposing: Primary screen for NB-EBc1 cells (AID 1347095). Also: potency is read from the fitted curve at half-maximal effect. In short, it runs like this: as §1
A short description of assay [13]: qHTS of pediatric cancer cell lines to identify multiple opportunities for drug repurposing: Primary screen for NB1643 cells (AID 1347099). Also: nearly all actives have a fitted effect of over 50% in size. Also: potency is read from the fitted curve at half-maximal effect. In short, it runs like this: as §1
A short description of assay [14]: qHTS of pediatric cancer cell lines to identify multiple opportunities for drug repurposing: Primary screen for control Hh wild type fibroblast cells (AID 1347106).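 Also: series mostly up to about 46 µM; a drop in luminescence marks cytotoxicity and a rise apparent proliferation; nearly all actives have a fitted effect of over 55% in size.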 In a few lines: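 Viability after 48 h compound treatment at 37C, 500-1,000 cells/well, read as ATP luminescence with CellTiter-Glo. Primary screens used 11-point (MIPE, 0.78 nM-46 µM) or 8-point (NPC, 0.59 nM-46 µM) final concentrations; follow-up screens used 11-point dilutions.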

A short description of assay [15]: qHTS of pediatric cancer cell lines to identify multiple opportunities for drug repurposing: Primary screen for Saos-2 cells (AID 1347097). Also: nearly all actives have a fitted effect of over 40% in size. Also: potency is read from the fitted curve at half-maximal effect. In short, it runs like this:
as §1

A short description of assay [16]: qHTS of pediatric cancer cell lines to identify multiple opportunities for drug repurposing: Primary screen for SK-N-SH cells (AID 1347098). Also: nearly all actives have a fitted effect of over 65% in size. Also: potency is read from the fitted curve at half-maximal effect. In short, it runs like this:
as §3

A short description of assay [17]: qHTS of pediatric cancer cell lines to identify multiple opportunities for drug repurposing: Primary screen for RD cells (AID 1347104). Also: nearly all actives have a fitted effect of over 55% in size. Also: potency is read from the fitted curve at half-maximal effect. In short, it runs like this: as §1
Assay [18] can be described thus: qHTS of pediatric cancer cell lines to identify multiple opportunities for drug repurposing: Primary screen for Rh41 cells (AID 1347108). Also: nearly all actives have a fitted effect of over 70% in size. Also: potency is read from the fitted curve at half-maximal effect. In a few lines:
as §1

Assay [19] is described as follows: qHTS of pediatric cancer cell lines to identify multiple opportunities for drug repurposing: Confirmatory screen for NB1643 cells (AID 1347109). Also: nearly all actives have a fitted effect of over 45% in size. In a few lines: as §2

Results filed as inconclusive are left out. Calls of active or inactive are those of the source. Calls follow the shape of the dose curve; as a rule, active = well fitted curve in the direction sought with a large enough effect; inconclusive = small, poorly fitted or top-dose-only effect, or another doubt; inactive = no such curve, though single readings can be large; an effect the other way counts as inactive or inconclusive.

Regarding `OC[C@H]1O[C@@H](OCCc2ccc(O)cc2)[C@H](O)[C@@H](O)[C@H]1O`, the Potency entry in assay [1], in [3], in assay [4], in assay [5], in assay [6] and in [7] was “inactive” in each case. Moreover, the Potency entry in assay [8], in [9] and in assay [10] was “inactive” each time. The Potency in [2] was 26.4 µM (active).
As to `O=C(Nc1ccccc1)Nc1ccc(-c2ccc(C(=O)[C@H]3CCC[C@H]3C(=O)O)cc2)cc1`, the Potency in assay [11] is 11.8 µM (active); in [2], 1.87 µM (active). In addition, the Potency entry in [12], in [4], in [13], in assay [7] and in [14] was “inactive” throughout.
With `CC[C@@H]([C@H](C)O)n1ncn(-c2ccc(N3CCN(c4ccc(OCC5CO[C@@](Cn6cncn6)(c6ccc(F)cc6F)C5)cc4)CC3)cc2)c1=O` (stereo partly drawn), the Potency was 18.7 µM (active) in assay [11]; 16.6 µM (active) in assay [2]; 20.9 µM (active) in [12]; 26.4 µM (active) in assay [15]; 23.5 µM (active) in assay [13]; 21.7 µM (active) in [6]. The Potency in assay [8] was 21.7 µM (active); in [17] it was 20.9 µM (active). The Potency result in assay [4], in [16], in [9] and in assay [14] was “inactive” each time.
Turning to `C#CCN(C)CC1=Cc2ccccc2Oc2ccccc21`, the Potency result in assay [1], in [3], in assay [4], in [16], in [6] and in [7] was “inactive” in each case. In assay [14], the Potency result was “inactive”.
Turning to `CN1CCc2c(n(Cc3ccc(C(=O)NO)cc3)c3ccccc23)C1`, the Potency was 14.8 µM (active) in assay [11]; 9.35 µM (active) in [2]; 16.6 µM (active) in assay [12]; 11.8 µM (active) in assay [13]; 16.6 µM (active) in [5]; 18.7 µM (active) in [7]. The Potency in assay [8] is 21.7 µM (active); in assay [17], 18.7 µM (active); in assay [18], 11.8 µM (active). Also, the Potency entry in assay [4], in assay [15], in assay [14] and in assay [10] was “inactive” in each case.
In the case of `CCCCc1ccc(NS(=O)(=O)c2ccc(C)c(C(=O)N3CCN(c4cccc(C)c4C)CC3)c2)cc1`, the Potency in assay [1] was 20.9 µM (active); in assay [2] it was 23.5 µM (active); in assay [13], 23.5 µM (active); in assay [17] it was 33.2 µM (active). Moreover, the Potency entry in [4] and in assay [14] was “inactive” each time.
As for `C[C@H](c1ccc(F)cc1CCCC(=O)O)N(c1cc(F)ccc1F)S(=O)(=O)c1ccc(Cl)cc1`, the Potency in [11] is 18.7 µM (active); in [2], 3.72 µM (active); in assay [16], 19.2 µM (active); in [10], 14.8 µM (active). The Potency entry in [12], in assay [4], in assay [6] and in [14] was “inactive” in each case.
`NC(=O)c1nnn(Cc2cc(Cl)c(C(=O)c3ccc(Cl)cc3)c(Cl)c2)c1N`: the Potency is 18.7 µM (active) in [1]; 23.5 µM (active) in assay [2]; 23.5 µM (active) in assay [15]; 30.4 µM (active) in assay [16]; 20.9 µM (active) in [5]; 21.7 µM (active) in [8]. Besides, the Potency result in [4], in [9] and in assay [14] was “inactive” each time.
`Cc1cccc(Nc2nc(N[C@@H]3CCCC[C@H]3N)ncc2C(N)=O)c1`: the Potency in assay [11] is 18.7 µM (active); in assay [2], 6.62 µM (active); in assay [3] it was 27.3 µM (active); in assay [15] it was 8.33 µM (active); in assay [16] it was 27.1 µM (active); in assay [5] it was 18.7 µM (active). For the same compound, the Potency was 30.6 µM (active) in assay [6], 7.69 µM (active) in [8], 16.6 µM (active) in [17] and 14.8 µM (active) in [9]. The Potency entry in [12] and in [14] was “inactive” throughout.
Take `CC[C@H](CC#N)OC(=O)N[C@@H](C)c1cccc(NC(=O)Nc2ccc(-c3cnco3)c(OC)c2)c1`: the Potency in assay [11] is 0.743 µM (active); in [2] it was 0.59 µM (active); in [3], 0.485 µM (active); in assay [12] it was 0.296 µM (active); in assay [15] it was 18.7 µM (active); in assay [13] it was 0.743 µM (active). Further, the values for the Potency in assay [6] and in [8] were 0.611 µM (active) and 7.69 µM (active), respectively. The Potency result in [16] and in assay [7] was “inactive” throughout.
Take `Cc1nn(Cc2ccccc2Cl)c(C)c1CN(C)CC(O)COc1ccc(Cl)cc1` (stereo not drawn): the Potency in [1] is 20.9 µM (active); in assay [2] it was 1.87 µM (active); in assay [16] it was 24.1 µM (active); in assay [5], 20.9 µM (active); in assay [8], 24.3 µM (active); in assay [17], 33.2 µM (active). Further, the Potency entry in assay [4], in assay [15] and in [14] was “inactive” throughout.
Take `Cc1cc(CS(=O)(=O)c2ccccc2)cc(OCc2ccc(CN3CCC[C@H]3CO)cc2)c1`: the Potency in [11] is 5.9 µM (active); in assay [2] it was 2.64 µM (active); in assay [13], 14.8 µM (active); in [17], 5.9 µM (active); in assay [18], 11.8 µM (active). Also, the Potency entry in assay [12], in assay [4], in assay [5], in assay [14] and in assay [19] was “inactive” each time.
For `CC1CNc2c(cccc2S(=O)(=O)N[C@@H](CCCN=C(N)N)C(=O)N2CC[C@@H](C)C[C@@H]2C(=O)O)C1` (stereo partly drawn), the Potency is 5.9 µM (active) in assay [11]; 6.62 µM (active) in assay [2]; 10.9 µM (active) in [3]; 6.62 µM (active) in [12]; 8.57 µM (active) in assay [16]; 5.26 µM (active) in assay [13]. For the same compound, the Potency entry in [4], in assay [8], in assay [9], in [10] and in assay [18] was “inactive” throughout.
On to `O=C(O)CCNc1cc(N2CCc3ccccc3CC2)nc(-c2ccccn2)n1`, for which the Potency in assay [11] is 18.7 µM (active); in assay [2], 23.5 µM (active); in assay [12], 23.5 µM (active). The Potency entry in assay [6], in [8], in [17], in assay [9], in assay [14] and in assay [10] was “inactive” throughout.
Take `COc1ccc2ccc(=O)oc2c1CC=C(C)C`: the Potency entry in assay [1] and in assay [10] was “inactive” throughout. In addition, the Potency is 9.35 µM (active) in assay [2]; 18.7 µM (active) in assay [15]; 29.6 µM (active) in assay [5]; 24.3 µM (active) in [6]; 24.3 µM (active) in assay [8].
As for `CCC(=C(CC)c1ccc(O)cc1)c1ccc(O)cc1`, the Potency in assay [11] was 18.7 µM (active); in [2], 4.18 µM (active); in assay [3], 21.7 µM (active); in assay [16] it was 7.64 µM (active); in assay [13], 9.35 µM (active); in assay [5], 16.6 µM (active). For the same compound, the results for the Potency in [8] and in [9] were 30.6 µM (active) and 18.7 µM (active), respectively. In addition, the Potency result in [4], in [7], in assay [14], in assay [10] and in assay [18] was “inactive” in each case.

These data come from PubChem BioAssay (NCATS).
